# According to PubChem BioAssay (NCATS):
# Where “and” joins values, the source holds several entries; their conditions need not be identical. Equal values may be shown once. Records with an inconclusive call do not appear. A call without a number means that no potency is given here. Calls of active or inactive are those of the source. Unless noted, calls come from the whole dose curve; as a rule, active = well fitted curve in the direction sought with a large enough effect; inconclusive = small, poorly fitted or top-dose-only effect, or another doubt; inactive = no such curve, though single readings can be large; an effect the other way counts as inactive or inconclusive.
# Experiments:
# [1] = molecular target: Cytochrome P450 3A4 (Homo sapiens) (UniProt P08684); test: qHTS Assay for Activators of Cytochrome P450 3A4 (AID 885); note: nearly all actives have a fitted effect of over 65% in size
# Chain of Cytochrome P450 3A4 (Homo sapiens) (P08684 whole entry, looked up): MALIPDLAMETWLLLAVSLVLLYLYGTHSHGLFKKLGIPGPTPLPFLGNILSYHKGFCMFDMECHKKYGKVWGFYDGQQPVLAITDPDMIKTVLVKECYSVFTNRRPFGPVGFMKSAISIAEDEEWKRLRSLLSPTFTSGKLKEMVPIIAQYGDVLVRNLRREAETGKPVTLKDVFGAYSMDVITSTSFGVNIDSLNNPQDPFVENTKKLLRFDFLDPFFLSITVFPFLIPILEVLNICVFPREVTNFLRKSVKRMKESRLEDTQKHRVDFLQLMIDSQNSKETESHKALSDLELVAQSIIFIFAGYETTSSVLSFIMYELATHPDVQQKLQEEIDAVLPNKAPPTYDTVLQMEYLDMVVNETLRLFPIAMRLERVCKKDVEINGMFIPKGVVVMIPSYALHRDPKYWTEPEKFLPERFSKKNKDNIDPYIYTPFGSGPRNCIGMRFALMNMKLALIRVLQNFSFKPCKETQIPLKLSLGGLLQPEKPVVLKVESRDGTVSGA
# How it was run: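 Activators are scored by enhanced luminescence from CYP3A4 conversion of luciferin-PPXE (25uM, equal to KM) to luciferin, after 60 min at RT with an NADPH-regenerating system.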
# [2] = Confirmation and Secondary Assay for Modulators of Hemoglobin Beta Chain Splicing at IVS2 654 locus (AID 910);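 note: HeLa cells stably carrying EGFP split by mutant beta-globin IVS2-654 intron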
# How it was run: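 HeLa cells stably expressing EGFP interrupted by β-globin IVS2-654 intron, seeded overnight in Opti-MEM/2% FCS, then treated 2 days at 37 °C. Restored splicing read as total peak GFP intensity per well by laser scanning cytometry (488 nm excitation, 500–520 nm emission); 500 nM antisense PNA as control.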
# [3] = Confirmation and Secondary Assay for Modulators of Hemoglobin Beta Chain Splicing at IVS2 705 locus (AID 930);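 note: HeLa cells stably expressing the EGFP-705 splicing reporter; GFP fluorescence per well restored by corrected splicing of the IVS2-705 intron in EGFP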
# How it was run: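 Assay measures total GFP intensity per well in HeLa EGFP-705 cells after 2 days with compound; mis-splicing normally truncates EGFP, so fluorescence indicates corrected splicing.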
# [4] = qHTS Assay for Lipid Storage Modulators (AID 1519; calls by dose curve); conditions: Drosophila S3 cells, BODIPY lipid droplet/cell ratio, laser cytometry, cells loaded with oleic acid
# How it was run: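 Cells seeded at 5,000 per well were treated with compounds over a concentration series and loaded with oleic acid (400 uM, as added). Lipid droplet fluorescence (488 nm excitation, 500-530 nm channel) was read by laser-scanning cytometry and normalized to 20 uM Triacsin C.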
# [5] = molecular target: Ubiquitin carboxyl-terminal hydrolase 1 (Homo sapiens) (UniProt O94782); test: Inhibitors of USP1/UAF1: Pilot qHTS (AID 504865);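 note: rhodamine fluorescence freed from ubiquitin-rhodamine substrate followed over time; top concentration of the series differs between compounds; nearly all actives have a fitted effect of over 35% in size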
# Chain of Ubiquitin carboxyl-terminal hydrolase 1 (Homo sapiens) (O94782 whole entry, looked up): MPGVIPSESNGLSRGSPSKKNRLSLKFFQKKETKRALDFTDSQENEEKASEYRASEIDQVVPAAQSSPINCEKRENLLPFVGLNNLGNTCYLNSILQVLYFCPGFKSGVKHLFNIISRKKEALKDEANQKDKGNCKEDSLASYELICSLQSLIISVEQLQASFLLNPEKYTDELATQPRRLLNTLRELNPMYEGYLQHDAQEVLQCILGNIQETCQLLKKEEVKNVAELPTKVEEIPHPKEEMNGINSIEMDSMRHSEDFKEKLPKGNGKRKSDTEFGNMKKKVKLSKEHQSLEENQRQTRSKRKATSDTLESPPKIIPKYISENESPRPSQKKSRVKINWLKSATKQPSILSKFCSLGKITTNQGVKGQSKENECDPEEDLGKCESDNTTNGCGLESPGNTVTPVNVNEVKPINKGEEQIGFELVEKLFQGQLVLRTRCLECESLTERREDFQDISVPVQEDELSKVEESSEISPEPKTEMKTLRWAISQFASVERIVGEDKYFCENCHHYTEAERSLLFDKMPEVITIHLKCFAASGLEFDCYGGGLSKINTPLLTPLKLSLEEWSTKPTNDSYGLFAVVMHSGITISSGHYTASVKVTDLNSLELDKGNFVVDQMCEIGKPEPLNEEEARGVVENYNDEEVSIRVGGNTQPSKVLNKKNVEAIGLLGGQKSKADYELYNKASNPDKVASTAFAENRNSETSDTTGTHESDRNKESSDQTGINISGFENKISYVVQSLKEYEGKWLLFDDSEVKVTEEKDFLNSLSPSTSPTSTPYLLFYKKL
# How it was run: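 Deubiquitinase activity followed as kinetic rhodamine fluorescence release from 150 nM Ub-Rho. 1 nM USP1/UAF1 with compound, after 15 min room-temperature preincubation, in HEPES pH 7.8 buffer containing TCEP, EDTA, BSA and Tween-20.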
# [6] = molecular target: Cytochrome P450 3A4 (Homo sapiens) (UniProt P08684); test: qHTS Assay for Inhibitors and Substrates of Cytochrome P450 3A4 (AID 884); note: nearly all actives have a fitted effect of over 50% in size
# How it was run: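 Luminescent readout of luciferin produced by CYP3A4 (20 nM) dealkylation of Luciferin-PPXE, 25 uM (its KM). NADPH-driven reaction ran 60 min at RT after 10 min compound preincubation; data scaled to 57 uM ketoconazole as 100% inhibition.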
# [7] = molecular target: Cytochrome P450 2D6 (Homo sapiens) (UniProt P10635); test: qHTS Assay for Inhibitors and Substrates of Cytochrome P450 2D6 (AID 891); note: potency is the fitted concentration of half-maximal effect; nearly all actives have a fitted effect of over 60% in size
# Chain of Cytochrome P450 2D6 (Homo sapiens) (P10635 whole entry, looked up): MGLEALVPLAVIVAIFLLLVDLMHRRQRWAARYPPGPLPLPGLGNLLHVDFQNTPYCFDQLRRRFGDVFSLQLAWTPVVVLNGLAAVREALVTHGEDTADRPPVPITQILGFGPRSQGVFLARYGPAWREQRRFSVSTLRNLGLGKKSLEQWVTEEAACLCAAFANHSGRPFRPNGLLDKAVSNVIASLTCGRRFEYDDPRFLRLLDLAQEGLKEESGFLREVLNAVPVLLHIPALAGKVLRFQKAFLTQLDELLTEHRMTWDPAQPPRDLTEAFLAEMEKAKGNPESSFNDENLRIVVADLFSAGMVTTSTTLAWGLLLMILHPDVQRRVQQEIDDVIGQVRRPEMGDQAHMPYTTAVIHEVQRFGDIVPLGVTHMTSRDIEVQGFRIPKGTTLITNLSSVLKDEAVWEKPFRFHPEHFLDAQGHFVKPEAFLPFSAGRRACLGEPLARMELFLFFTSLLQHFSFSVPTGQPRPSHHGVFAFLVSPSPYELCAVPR
# How it was run: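 Luminescent read-out of luciferin formed by 5 nM human CYP2D6 demethylating 30 uM Luciferin-ME EGE (Km level) over 60 min at room temperature after NADPH regeneration addition. Data normalized to full inhibition by 1.43 uM quinidine.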
# [8] = molecular target: Alpha-galactosidase (Coffea arabica) (UniProt Q42656); test: Counterscreen for Glucocerebrosidase Inhibitors: qHTS Assay for Coffee Bean alpha-Galactosidase at pH 4.5 (AID 957)
# Chain of Alpha-galactosidase (Coffea arabica) (Q42656 whole entry, looked up): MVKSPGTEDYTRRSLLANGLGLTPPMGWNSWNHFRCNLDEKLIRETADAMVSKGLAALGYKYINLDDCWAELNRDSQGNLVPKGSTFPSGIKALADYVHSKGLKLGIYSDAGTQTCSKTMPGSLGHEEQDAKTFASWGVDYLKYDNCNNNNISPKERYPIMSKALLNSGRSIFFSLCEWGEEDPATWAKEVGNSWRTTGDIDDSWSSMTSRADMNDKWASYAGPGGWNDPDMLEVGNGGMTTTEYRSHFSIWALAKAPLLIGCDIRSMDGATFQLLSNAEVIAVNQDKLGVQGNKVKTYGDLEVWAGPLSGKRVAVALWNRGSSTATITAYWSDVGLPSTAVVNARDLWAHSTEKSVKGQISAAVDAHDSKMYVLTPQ
# How it was run: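 Enzyme is added first (2 nM final), then compounds titrated from 0.7 nM to 77 uM, then 80 uM 4-methylumbelliferyl alpha-D-galactopyranoside; after 20 min at room temperature a pH 10 NaOH/glycine stop precedes fluorescence reading at 365/440 nm.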
# [9] = measured here: cell count channel max response
# [10] = measured here: lipid channel max response
SMILES,Potency [1],Potency [2],Potency [3],"activity change, negative = inhibition ([4]; at 57.5 µM (top of the series))","max response [4, 9]","max response [4, 10]",Potency [5],Potency [6],Potency [7],outcome [8],"activity change, negative = inhibition ([4]; at 25.7 µM (top of the series))"
COc1c2c(cc3c1OCO3)C13C=CC(OC)CC1N(C2)CC3O (configuration not stated),inactive,inactive,inactive,11.5% (inactive),12.8%,26.7%,inactive,,,,
CNC(=O)Oc1cccc2c1OC(C)(C)C2,,inactive,inactive,4.9% (inactive),5.85%,6.59%,inactive,inactive,,,
CC(N)C(O)c1ccc(O)c(O)c1 (configuration not stated),,inactive,inactive,9.23% (inactive) and 2.97% (inactive),10.7% and 5.9%,23.4% and 5.16%,inactive,inactive,,,
COc1ccc(/C=C/c2cc(O)cc(O)c2)cc1,,inactive,inactive,4.7% (inactive),1.7%,6.07%,inactive,inactive,,,
OCC1CCCN2CCCCC12 (configuration not stated),,inactive,inactive,1.09% (inactive),-1.96%,1.94%,inactive,inactive,,,
CNc1ccccc1C(=O)O,,inactive,inactive,-0.857% (inactive),25%,25.4%,inactive,inactive,,,
C[C@@]12CCC(O)C[C@H]1CCC1C2CC[C@]2(C)C(=O)CCC12 (some centres not stated),inactive,inactive,inactive,1.65% (inactive),7%,9.46%,inactive,,,,
N#C/C(=C\c1ccc(O)cc1)C(=O)O,inactive,inactive,,4.55% (inactive),8.92%,15.9%,inactive,,,,
CC(=O)C1CCC2C3CCC4CC(O)CCC4(C)C3CC(O)C12C (configuration not stated),,inactive,inactive,-2.59% (inactive),3.25%,2.61%,inactive,inactive,,,
COC(=O)COc1cc(Cl)c(Cl)cc1Cl,,inactive,inactive,2.27% (inactive),13.1%,15.5%,inactive,inactive,,,
CC1C(=O)OC2C(O)C34C5OC(=O)[C@@]3(OC3OC(=O)[C@H](O)[C@]34C(C(C)(C)C)C5O)[C@]12O (some centres not stated),,inactive,inactive,0.291% (inactive),13.6%,14.3%,inactive,inactive,,,
O=C(CC[N+](=O)[O-])OCC1OC(O)C(OC(=O)CC[N+](=O)[O-])[C@@H](OC(=O)CC[N+](=O)[O-])C1OC(=O)CC[N+](=O)[O-] (some centres not stated),,inactive,inactive,3.27% (inactive),13%,17.5%,inactive,inactive,,,
CNC(=O)Oc1ccc2c(c1)[C@@]1(C)CCN(C)[C@@H]1N2C,,,,,-3.51%,-6.16%,inactive,,631 nM (active),inactive,-1.12% (inactive)
C[C@]12CCC3C(C=CC4=CC(=O)CC[C@]43C)C1CC[C@]2(O)CCC(=O)O (some centres not stated),,inactive,inactive,1.44% (inactive),28.8%,34.1%,inactive,inactive,,,
C[C@@]12CCC3C(CC[C@@H]4CC(O)CC[C@@]34C)C1CCC2O (some centres not stated),,inactive,inactive,5.33% (inactive),18.2%,26%,inactive,inactive,,,
CCC1CN2CCC1CC2C(O)c1ccnc2ccc(OC)cc12 (configuration not stated),,inactive,inactive,6.54% (inactive),2.56%,12.3%,inactive,inactive,,,
CCC(C)C(=O)OC1C(O)C2C(CN3CC(C)CCC3[C@]2(C)O)C2C[C@]34O[C@@]5(O)C(OC(=O)C(C)(O)C(C)O)CCC3(C)C5C(OC(C)=O)C(OC(C)=O)C4[C@@]21O (some centres not stated),,inactive,inactive,4.38% (inactive),24.4%,35.3%,inactive,inactive,,,
FC(F)(F)c1cccc(N2CCNCC2)c1,,inactive,inactive,4.68% (inactive),-7.45%,-3.82%,inactive,inactive,,,
NNCc1ccccc1,inactive,inactive,inactive,14.8% (inactive),5.74%,20.3%,inactive,,,,
N#CC(O[C@@H]1OC(COC2OC(CO)C(O)C(O)[C@@H]2O)C(O)C(O)C1O)c1ccccc1 (some centres not stated),,inactive,inactive,2.68% (inactive),-0.407%,5.27%,inactive,inactive,,,
CC(=O)O.CC(=O)O.[Cd],,inactive,inactive,4.11% (inactive),7.92%,9.61%,inactive,inactive,,,
CC1C(=O)OC2C1CC[C@@]1(C)C=CC(=O)[C@@]3(C)O[C@@]213 (some centres not stated),inactive,inactive,,3.63% (inactive),-6.2%,2.49%,inactive,,,,
CC1C(=O)OC2O[C@]3(C)CC[C@H]4C(C)CCC1[C@]24OO3 (some centres not stated),,inactive,inactive,8.3% (inactive),8.98%,23.7%,inactive,,,,
